Screening data deposited in PubChem BioAssay by National Center for Advancing Translational Sciences (NCATS).
Pf Dd2 inh: blocks in vitro growth of P. falciparum Dd2; P. falciparum Dd2 growth, SYBR Green, 72 h; Potency, µM (doses to about 28.9 µM), without a hit: at the highest dose activity, negative = inhibition, hits mostly inhibitors; 120,000 compounds, 4.3% hits; AID 1347417; active = well fitted inhibition curve with a large enough effect;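 also: plate controls were DMSO vehicle for no effect and reference drug for full effect; nearly all actives have a fitted effect of over 65% in size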
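Readout: SYBR Green fluorescence, 485 nm excitation, 535 nm emission, after ~16 h lysis at 37C. Before that, Dd2-infected red cells (2.5% hematocrit) grew 72 h with compound, 29 uM top final concentration.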
Active calls of the source: *; i = inactive; [ ] = dose if it differs, or a comment. This excerpt belongs to a sample that is enriched for hits. Potency is read from the fitted curve at half-maximal effect.

SMILES	Pf Dd2 inh
CC(=O)N1CCC2(CC1)CC(=O)N(c1ccccc1)c1ccccc1O2	-8.5%
O=C(c1ccc2c(c1)N(Cc1ccc(F)cc1)C(=O)c1ccccc1S2(=O)=O)N1CCN(Cc2ccccc2)CC1	i
Cc1cnc(CC2CCN(C(=O)Nc3ccccc3F)C2)n1C(C)C (stereo not given)	i
Cc1ccc(-n2nc(C)c([C@@H]3C=C[C@@H](NCc4ccc(F)cc4)C3)c2C)cc1Cl	3.55µM*
CN(C)CCCOCC1(C)COc2ccc(C(=O)Nc3ccc(F)c(Cl)c3)cc2N1 (stereo not given)	-21.5%[44.1 µM]
O=[S+]([O-])(c1cccc(C(F)(F)F)c1)N1CCc2nc(C3CC3)nc(-c3ccc(Cl)cc3)c2C1	-11.1%
CC1=C[C@@H](CO)[C@H](C(C)C)C[C@H]1Cc1nnc(-c2cccnc2)o1	i
COc1ccc(S(=O)(=O)NC[C@H]2COCc3nc4cc(C)ccc4n32)cc1	-7.1%[44.1 µM]
O=C(c1c(F)cccc1F)N1CCCC2(C1)NC(=O)N(Cc1cccc(Cl)c1)C2=O (stereo not given)	39.4%
COCCN1C(=O)CC[C@]2(C(=O)N(C)CCc3ccccn3)CCCC[C@@H]12	9.4%
Cc1cccc(C(=O)N2CCc3cc(CNC(=O)c4ccco4)ccc32)c1	4.3%
O=C(c1ccsc1)N1CCC2(CC1)CC(N(Cc1ccccc1)C1CC1)CCO2 (stereo not given)	-27.9%
COc1ccc(NC(=O)c2ccco2)cc1NC(=O)C(C)(C)Oc1ccc(Cl)cc1	10µM*
CCc1ccc(NC(=O)CSc2nc(-c3ccccc3)c(C#N)c(=O)[nH]2)cc1	14.2%
COc1cccc(C(=O)N2CCN(C(C(=O)O)c3cc(C)cc(C)c3)CC2)c1 (stereo not given)	-10.4%
COc1ccc(NC(=O)c2c(NCc3ccc(C)o3)sc3c2CCCCC3)c(OC)c1	11.2µM*
COc1ccc(C(=O)c2cn(Cc3ccccc3OC)c3cc4c(cc3c2=O)OCO4)cc1	-2.7%
CC(=O)N1CCC(Cc2ccc(C(=O)N(C)C)cc2)CC1	-10.6%
CC(C)CN1CCN(C(=O)C2CCCN(S(=O)(=O)c3cn(C)cn3)CCC(=O)NCC2)CC1 (stereo not given)	9.2%
CCOC(=O)c1cccc(NC(=O)CCc2nc3cccnc3n2-c2ccccc2)c1	84.7%
COCC(=O)N1CC[C@H](c2nnc(C(C)(C)C)o2)C1	13.3%[44.1 µM]
O=C1Nc2ccccc2CN(C/C=C/c2ccccc2)C12CCNC2 (stereo not given)	11.2µM*
Cc1cc(-c2nc(-c3c(C)noc3C)cc3cc(C)oc23)ccn1	11.2µM*
O=Cc1ccc(-c2cncc(C(=O)O)c2)cc1	10.0%[44.1 µM]
O=C(CN1C(=O)CCC1=O)N1CCC(c2noc(-c3ccccn3)n2)C1 (stereo not given)	i[5.79 µM]
SMILES	Pf Dd2 inh
NC(=O)COC[C@@H]1CN(C(=O)CC2CCCCC2)C[C@H]1c1ccncc1	2.4%
CCC(C)NC(=O)C1COC2(CCN(C(=O)c3ccc(F)cc3)CC2)N1C(=O)c1cccc(OC)c1 (stereo not given)	i
COc1ccc(C(=O)N2CCOCC3(CN(Cc4ccccc4)C3)C2)c(OC)n1	0.891µM*
Cc1ccc([S+](=O)([O-])N2CCc3nc(C)nc(-c4ccc(Cl)cc4)c3CC2)cc1	13.0%
O=C(N[C@@H]1CCOC[C@H]1Oc1cccc(F)c1)c1cnc2c(c1)CCC2	-8.7%
CN(CCN1CCOCC1)C(=O)c1cc(COc2cccc(F)c2)[nH]n1	-20.5%
COc1cccc(CN2CCC3(CC2)C(=O)NCN3Cc2ccc(Cl)cc2)c1	-16.9%
CC(C)(C)c1ccc(C(=O)N(Cc2ccc(F)cc2)Cc2ccco2)cc1	-13.9%
CN(C)C[C@@H]1CN(S(C)(=O)=O)C[C@H]1NC(=O)c1ccc(Cn2ccnc2)o1	18.5%
COc1ccc(-c2nc(C3CC3)nc3c2CN(C(=O)c2ccccc2F)CC3)cc1	-11.3%
COC[C@H]1CCCN1C(=O)[C@@H](C)C1CC[C@@]2(C)CC[C@H](NC(=O)Cc3ccccc3)[C@@H](C)[C@@H]2[C@H]1O (stereo not given in full)	-14.6%
O=C(c1ccc(Cl)cc1)N1CCC2(CC1)OCC(C(=O)N1CCCC1)N2C(=O)c1ccccc1 (stereo not given)	i
Cn1nccc1C(=O)NCC(=O)N1CCCCCNC(=O)CC1c1ccccc1 (stereo not given)	31.0%
COCC1CN(C(=O)CCc2c(C)nn(C)c2C)CC12CCNCC2 (stereo not given)	-9.7%
COc1ccnc(-c2nnc3ccc(N(C)CCN(C)C)nn23)c1	16.3%[44.1 µM]
O=C(NCc1cccs1)c1ccc2c(c1)sc1nc(-c3ccc(F)cc3)cn12	-11.7%
Cc1cccc(-c2cc(-c3ccccc3)nc(SCC(=O)Nc3ccccc3)c2C#N)c1	13.3%
COc1ccc(-n2c3c(cc(-c4nc(-c5ccc(Cl)cc5)cs4)c2=O)C(=O)CC(C)(C)C3)cc1Cl	7.9%
COc1ccccc1C(=O)N1CCc2nc(C3CC3)nc(-c3ccc(Cl)cc3)c2C1	11.2µM*
Cc1nc(CN2C(=O)OC3(CCN(CCCc4ccccc4)CC3)C2(C)c2ccccc2)cs1 (stereo not given)	i
COCC(=O)NC1CCC12CCN(C(=O)CCC1CCCC1)CC2 (stereo not given)	-23.8%
Cc1noc(C)c1-c1cc2c(c(-c3ccccc3)c1)C(=O)N(C)C2	i
CCN(C(=O)CSc1nc(-c2ccc(C(C)C)cc2)no1)c1cccc(C)c1	0.891µM*
O=C(c1ccccc1)N1CCC2(CC1)CC(N(Cc1ccc(F)cc1)C1CC1)CCO2 (stereo not given)	7.94µM*
Cc1ccc(-n2ncc(C(=O)NCCN3CCC(Cc4ccccc4)CC3)c2C2CCN(C(=O)OC(C)(C)C)CC2)cc1	3.16µM*
SMILES	Pf Dd2 inh
COc1ccc(CC(=O)Nc2ccc([C@H]3OCC(=O)N(Cc4nccn4C)[C@@H]3CO)cc2)cc1	i
O=C(Cn1cccc1-c1nc(-c2ccc3c(c2)OCO3)no1)Nc1cc(F)cc(F)c1	5.01µM*
COc1cccc(CN2C[C@@H](CO)[C@H](C(=O)NC3CC3)C2)c1OC	-24.6%
Cc1ccccc1C(=O)N1CCC(C(=O)Nc2ccc(F)cc2F)CC1	37.8%
Cc1noc(C)c1CN1CCN(c2ccc(F)cc2)CC1	-13.2%
Cc1cc(S(=O)(=O)N2CCC(c3noc(COc4ccc(F)cc4)n3)CC2)ccc1F	-18.9%
CCc1ccc(S(=O)(=O)N2CCC(Oc3ncccc3C(=O)N(C)C)C2)cc1 (stereo not given)	i
O=C(C1CCC1)N1CCC2(CC1)CC(N(Cc1ccc(F)cc1)C1CC1)CCO2 (stereo not given)	i
O=C(c1cccnc1OC1CCN(S(=O)(=O)c2ccccc2)C1)N1CCCCC1 (stereo not given)	i
CCN1CCC(O)(c2csc(CN(CC)CC)n2)CC1	4.2%[44.1 µM]
CCCCc1cn(CC2CCN(C(=O)c3ccco3)CC2)nn1	-14.9%
O=C(COc1ccccc1)NC1CCN(c2cc(C(F)(F)F)ncn2)CC1	87.0%
CCCN1CCC2(Cc3ccccc3CN(C(=O)CCCC(=O)O)C2)C1 (stereo not given)	-1.5%
O=C(c1ccsc1)N1CCC2(CC1)CC(N(Cc1ccc(F)cc1)C1CC1)CCO2 (stereo not given)	8.91µM*
CN1CCCCCC(O)c2cc(C(=O)NCCN3CCOCC3)ccc21 (stereo not given)	-16.0%
CCN(CC)C(=O)CCc1c(C)nn(-c2ccccc2)c1Oc1ccccc1	10µM*
CCC[C@@H]1CN(CCC(=O)NCc2cccc(Cl)c2)C[C@H]1C(=O)O	-3.5%
COCCNC(=O)Cc1ccc(N(Cc2ccc(C)cc2)C(=O)c2ccco2)cc1	5.62µM*
COc1cccc(-c2cc(-c3cccs3)nc3c(C)noc23)c1	i
